Legend:
Type in all cases: functional
[1] = target: Solute carrier family 2, facilitated glucose transporter member 1 (Homo sapiens) (UniProt P11166); assay: ST_JUDE_LEISH: Cytotoxicity at 2uM final concentration against transgenic Leishmania Mexicana promastigotes LmGLUT1 that are glucose transport deficient and complemented with the human glucose transporter GLUT1. Activity is measured by DNA content using SYBR green in vitro
[2] = target: Hexose transporter 1 (Plasmodium falciparum) (UniProt O97467); assay: ST_JUDE_LEISH: Cytotoxicity at 2uM final concentration against transgenic Leishmania Mexicana promastigotes LmPfHT that are glucose transport deficient and complemented with the Plasmodium falciparum hexose transporter. Activity is measured by DNA content using SYBR green in vitro
[3] = target: Glucose transporter (Leishmania mexicana) (UniProt O61059); assay: ST_JUDE_LEISH: Cytotoxicity at 2uM final concentration against transgenic Leishmania Mexicana promastigotes LmGT2 that are glucose transport deficient and complemented with the L. Mexicana glucose transporter 2. Activity is measured by DNA content using SYBR green in vitro

Sequence of Solute carrier family 2, facilitated glucose transporter member 1 (Homo sapiens) (P11166 whole entry): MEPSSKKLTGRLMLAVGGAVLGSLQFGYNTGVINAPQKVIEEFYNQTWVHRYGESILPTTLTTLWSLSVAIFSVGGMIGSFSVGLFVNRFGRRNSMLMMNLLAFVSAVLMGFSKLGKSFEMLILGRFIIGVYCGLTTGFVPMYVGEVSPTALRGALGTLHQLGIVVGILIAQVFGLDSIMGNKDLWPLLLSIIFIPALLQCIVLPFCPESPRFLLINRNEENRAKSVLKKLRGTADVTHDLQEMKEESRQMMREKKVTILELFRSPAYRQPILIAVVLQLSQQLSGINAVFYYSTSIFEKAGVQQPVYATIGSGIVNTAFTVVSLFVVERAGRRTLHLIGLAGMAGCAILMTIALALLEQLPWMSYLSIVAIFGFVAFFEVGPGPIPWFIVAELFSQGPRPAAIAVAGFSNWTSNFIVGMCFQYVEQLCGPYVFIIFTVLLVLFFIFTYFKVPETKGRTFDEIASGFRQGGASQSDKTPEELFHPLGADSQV

| SMILES | inhibition [1] [%] | inhibition [2] [%] | inhibition [3] [%] |
| --- | --- | --- | --- |
| Cc1ccc(C(=O)Nc2ccc(F)cc2)cc1-c1nc(NC2CC(C)(C)NC(C)(C)C2)nc2c1ccc(=O)n2-c1c(F)cccc1F | 4.77 | 3.62 | 2.81 |
| CN1CCC(C(=O)Nc2cccc(-c3cccc(-c4nc5cc(F)ccc5[nH]4)c3)c2)CC1 | 4.7 | 5.02 | 6.69 |
| Cc1cc(N)nc2ccc(-c3ccc(CCN)cc3)cc12 | 2.07 | 3.64 | 0.96 |
| CCCC(C)Nc1nc(C)cc(NCCC(=O)Nc2ccc(OC)cc2)n1 (stereo unspecified) | 1.95 | 0.08 | -0.58 |
| COc1ccccc1N(C)CCNc1cc(C)nc(Nc2ccc(C)cc2)n1 | 8.84 | 7.28 | 1.83 |
| FC(F)(F)c1ccc(CSc2ccc3nnc(-c4ccccn4)n3n2)cc1 | 9.17 | 9.71 | 7.64 |
| N#Cc1ccc2c(c1)CCN(CCC1CCC(NC(=O)/C=C/c3ccc(F)c4ccccc34)CC1)CC2 (stereo unspecified) | 16.1 | 20.9 | 11.4 |
| CCOc1ncccc1CN1CCC(N2CCc3cc(NC(=O)c4cc(C)on4)ccc32)C1 (stereo unspecified) | -0.44 | 0.36 | -0.18 |
| Cc1cc(=O)c2cc(-c3ccc(OC(F)(F)F)cc3)ccc2[nH]1 | -2.2 | 0.49 | -0.86 |
| COc1ccc(NC(=O)[C@H](CC(C)C)Nc2cc(C)nc(NCCc3ccccc3OC)n2)cc1 | 1.28 | 2.79 | 0.24 |
| Oc1ccc(CCNc2nc(NCc3ccc4cc(Cl)ccc4c3)nc(N3CCNCC3)n2)cc1 | -0.16 | 1.41 | 0.67 |
| Cc1cccc(CC(=N)NCCCCCCNC(=N)Cc2cccc(C)c2)c1 | 0.27 | 0.31 | -2.06 |
| O=C(/C=C/c1ccc(Cl)c(Cl)c1)NCCCCCN1CCC(NC(=O)Nc2cccc(Cl)c2)CC1 | 3.22 | 4.71 | 3.33 |
| CCOc1ccc(C(=O)Nc2cc(Br)c3c(c2)CNCC3)cc1Cl | 1.83 | 2.23 | -0.05 |
| CN1CCC(N2CCN(Cc3cccc(-c4ccc(-c5nc6cc(C(F)(F)F)ccc6[nH]5)cc4)c3)CC2)CC1 | 2.62 | 3.31 | 2.07 |
| CCn1c(-c2nonc2N)nc2c(-c3cccc(NC(=O)Nc4cccc(C(F)(F)F)c4)c3)ncc(OCCCN)c21 | 2.47 | 1.37 | 0.62 |
| CN1CCC(N2CCN(C(=O)c3cccc(-c4cccc(-c5nc6ccccc6[nH]5)c4)c3)CC2)CC1 | 0.86 | 2.54 | 2.11 |
| Cc1sc(NC(=O)Cc2cccc(C(F)(F)F)c2)nc1-c1cccc(Cl)c1 | 9.6 | 8.91 | 8.34 |
| FC(F)(F)c1cnc(Sc2nnc(-c3ccco3)o2)c(Cl)c1 | 17.1 | 12.9 | 11.8 |

| SMILES | inhibition [1] [%] | inhibition [2] [%] | inhibition [3] [%] |
| --- | --- | --- | --- |
| CCCCCCNC(=O)C1Cc2c([nH]c3ccc(Br)cc23)C2(CCN(Cc3ccccc3)CC2)N1 (stereo unspecified) | 45.6 | 15.5 | 30.9 |
| Cn1cncc1C(=O)Nc1cccc(-c2ccc(-c3nc4cc(C(F)(F)F)ccc4[nH]3)cc2)c1 | 9.17 | 6.73 | 5.1 |
| Cc1cc(N2CCCC2=O)ccc1-c1ccc(C(=O)N2CCC(Oc3cccc(Cl)c3)CC2)cc1 | 0.43 | 1.95 | 3.87 |
| CCC1CN(CCCn2c3ccccc3c3ccccc32)C(CC)CN1 (stereo unspecified) | -0.46 | -0.59 | -0.18 |
| CN1CCN(c2cc3c(cc2Cl)CCN3C(=O)Cc2ccc(Cl)c(NC(=O)Nc3cccc([N+](=O)[O-])c3)c2)CC1 | -0.26 | -1.82 | 1.55 |
| O=C(NCCc1ccc(Cl)c(Cl)c1)C1CCCN(C(=O)c2ccc(O)c(-c3ccc(Cl)c(Cl)c3)c2)C1 (stereo unspecified) | 1.33 | 2.53 | 4.3 |
| COC(=O)CCCCOc1c(OC)cc(Cc2cnc(N)nc2N)cc1OC | 11.2 | 7.13 | 7.7 |
| O=C(NCCCCN1CCC(c2ccc3c(c2OCCCO)CCCC3)CC1)c1ccc(-c2ccc(C(F)(F)F)cc2)c(CO)c1 | -0.96 | -0.59 | -0.61 |
| Cc1ccc(C)c2c1[nH]c1ccc(C3=NCCN3)cc12 | 0.89 | 1.39 | 1.4 |
| CCCN(CCC)CCCCC(C)Nc1c2ccc(Cl)cc2nc2ccc(OC)cc12 (stereo unspecified) | 8.02 | 8.65 | 9.34 |
| Clc1ccccc1CCNCC1CCN(CC2CCCCC2)CC1 | 4.24 | 5.3 | 1.76 |
| COc1ccc2ncc(F)c(CCN3CCC(NCc4cc(Br)c5c(c4)OCCO5)CC3)c2n1 | 18.9 | 31.4 | 14.3 |
| COc1ccc(-c2ccc(NC(=O)c3cccs3)cc2)cc1CN1CCCN(C)CC1 | 3.24 | 3.15 | -1.12 |
| O=C(/C=C/c1ccccc1O)NCCCCCN1CCC(c2c[nH]c3ccccc23)CC1 | 3.82 | 2.03 | 1.37 |
| Clc1ccc(CNc2nc(NCCc3c[nH]cn3)nc(NC3CCCCC3)n2)cc1 | 0.15 | -1.21 | -0.72 |
| CCCC[C@H](NC(=O)OC(C)(C)C)C(=O)Nc1ccc(Cc2ccc(NC(=O)[C@H](CCCC)NC(=O)OC(C)(C)C)cc2)cc1 | 4.27 | 4.02 | 4.58 |
| COc1ccc(N2CCN(CCCC/C=C/c3ccc(NC(=O)c4cc(Cl)cc(Cl)c4)cc3)CC2)c(OC)c1 | 2.58 | 1.17 | 0.93 |
| O=C(Nc1cccc(C(F)(F)F)c1)Nc1ccc(Cl)c(C(F)(F)F)c1 | -1.34 | -2.17 | -0.99 |

From ChEMBL document CHEMBL3433997, “St. Jude Leishmania screening dataset” (2016)
